For assay [1], the system named is guinea pig Leukotriene B4 Receptor (LTB4), gene 100379538. Description: NVS_GPCR_gLTB4: NovaScreen (NVS) G Protein-Coupled Receptor Assay for guinea pig Leukotriene B4 Receptor (LTB4) (AID 2283247). Put shortly: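 Membranes from guinea pig spleen incubated 2 h with radioligand and compound; bound counts measured by filtration and scintillation. Screened first at 25 uM in duplicate, then actives titrated to a 50 uM top concentration relative to DMSO.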

For assay [2], the target named is bovine Dopamine Receptor (DR), Non-selective Binding, DRD1 (gene 281125) (UniProt Q95136). Description: NVS_GPCR_bDR_NonSelective: NovaScreen (NVS) G Protein-Coupled Receptor Assay for bovine Dopamine Receptor (DR), Non-selective Binding (AID 2283241). In outline:
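Filter-based radioligand binding with bovine striatal membrane, incubated 1 h; DMSO as negative baseline. Initial duplicate single-point test at 25 uM preceded concentration series for actives.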

For assay [3], the target named is human Serotonin, 5-Hydroxytryptamine Receptor 5A (5HT5A), HTR5A (gene 3361) (UniProt P47898). Description: NVS_GPCR_h5HT5A: NovaScreen (NVS) G Protein-Coupled Receptor Assay for human Serotonin, 5-Hydroxytryptamine Receptor 5A (5HT5A) (AID 2283251). Put shortly:
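Membranes from HEK293 cells, radioligand binding read by filtration and scintillation after 1 h. Single-concentration duplicate testing at 25 uM, then concentration-response for actives; positive-direction fitting relative to DMSO.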

The target in assay [4] is guinea pig Opioid, Kappa 1 Receptor (OpiateK), OPRK1 (gene 100135587) (UniProt P41144). Description: NVS_GPCR_gOpiateK: NovaScreen (NVS) G Protein-Coupled Receptor Assay for guinea pig Opioid, Kappa 1 Receptor (OpiateK) (AID 2283252).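 Note: radioligand displacement from kappa opioid receptor in guinea pig cerebellar membranes; active means reduced radioligand binding relative to DMSO.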 In outline: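 Radioligand competition binding using guinea pig cerebellum membrane fraction; 2 h exposure; filter radiodetection. Single concentration 25 uM (duplicate), follow-up concentration-response for actives.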
Sequence of guinea pig Opioid, Kappa 1 Receptor (OpiateK), OPRK1 (gene 100135587) (P41144 whole entry, looked up): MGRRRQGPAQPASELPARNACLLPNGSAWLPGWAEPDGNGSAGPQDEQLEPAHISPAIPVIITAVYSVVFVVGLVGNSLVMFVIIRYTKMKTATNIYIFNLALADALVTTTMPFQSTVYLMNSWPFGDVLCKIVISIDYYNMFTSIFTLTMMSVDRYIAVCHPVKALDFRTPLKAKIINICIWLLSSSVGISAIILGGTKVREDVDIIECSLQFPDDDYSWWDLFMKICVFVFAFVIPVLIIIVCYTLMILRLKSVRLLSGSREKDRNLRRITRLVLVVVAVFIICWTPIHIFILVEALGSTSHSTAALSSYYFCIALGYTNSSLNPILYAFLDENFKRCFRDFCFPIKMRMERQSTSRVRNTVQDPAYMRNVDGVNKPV

The subject of assay [5] is guinea pig Muscarinic, Peripheral (Mperiperal) Receptor, Non-selective Binding, gene 100379235. Description: NVS_GPCR_gMPeripheral_NonSelective: NovaScreen (NVS) G Protein-Coupled Receptor Assay for guinea pig Muscarinic, Peripheral (Mperiperal) Receptor, Non-selective Binding (AID 2283250). In outline: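 Screened in duplicate at 25 uM, hits retested in concentration series to 50 uM max, using bladder membrane radioligand displacement from guinea pig. Filtration and scintillation counting 1 h post-dose, fitted relative to DMSO.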

The target of assay [6] is human Adenosine A1 Receptor (AdoRA1), ADORA1 (gene 134) (UniProt P30542). Description: NVS_GPCR_hAdoRA1: NovaScreen (NVS) G Protein-Coupled Receptor Assay for human Adenosine A1 Receptor (AdoRA1) (AID 2283254). In outline:
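Hum. cortical membranes + radioligand, cmpd 1 h; filtration, scintillation count. Readout = decrease vs DMSO. Primary 25 uM dup; hits → conc. series.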

Assay [7] deals with human Serotonin, 5-Hydroxytryptamine Receptor 7 (5HT7), HTR7 (gene 3363) (UniProt P34969). The experiment in a line: NVS_GPCR_h5HT7: NovaScreen (NVS) G Protein-Coupled Receptor Assay for human Serotonin, 5-Hydroxytryptamine Receptor 7 (5HT7) (AID 2283255).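 Note: hits reduce specific radioligand binding relative to DMSO.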 Put shortly: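 Filter-bound radioactivity counted after 1 h, with loss of specific radioligand binding fitted against DMSO. Membrane protein came from CHO cells expressing human 5HT7. Chemicals were tested first at 25 uM in duplicate, then in concentration series if active.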
Sequence of human Serotonin, 5-Hydroxytryptamine Receptor 7 (5HT7), HTR7 (gene 3363) (P34969 whole entry, looked up): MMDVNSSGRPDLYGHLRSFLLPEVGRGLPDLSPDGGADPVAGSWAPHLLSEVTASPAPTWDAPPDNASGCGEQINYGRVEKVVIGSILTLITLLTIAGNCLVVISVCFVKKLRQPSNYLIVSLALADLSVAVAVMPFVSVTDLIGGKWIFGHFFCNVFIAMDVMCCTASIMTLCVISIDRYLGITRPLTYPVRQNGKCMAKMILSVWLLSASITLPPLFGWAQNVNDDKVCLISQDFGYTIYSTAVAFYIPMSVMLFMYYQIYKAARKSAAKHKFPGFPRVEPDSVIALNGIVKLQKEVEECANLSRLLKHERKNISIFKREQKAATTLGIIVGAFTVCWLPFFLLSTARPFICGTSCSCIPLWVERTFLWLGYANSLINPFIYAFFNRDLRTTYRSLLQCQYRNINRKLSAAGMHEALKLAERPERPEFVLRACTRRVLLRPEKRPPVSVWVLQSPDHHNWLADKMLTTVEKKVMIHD

In assay [8] the target is human Adrenergic, Alpha 2A Receptor (Adra2A), ADRA2A (gene 150) (UniProt P08913). Description: NVS_GPCR_hAdra2A: NovaScreen (NVS) G Protein-Coupled Receptor Assay for human Adrenergic, Alpha 2A Receptor (Adra2A) (AID 2283257). In outline:
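Displacement of a specific radioligand from HT29 membrane protein was counted by filter scintillation after 1 h. Compounds were screened in duplicate at 25 uM, and actives were retested in concentration series. Fitting was positive-direction against DMSO.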

The target in assay [9] is human Serotonin, 5-Hydroxytryptamine Receptor 2A (5HT2A), HTR2A (gene 3356) (UniProt P28223). Description: NVS_GPCR_h5HT2A: NovaScreen (NVS) G Protein-Coupled Receptor Assay for human Serotonin, 5-Hydroxytryptamine Receptor 2A (5HT2A) (AID 2283249). Put shortly:
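Radioligand displacement on human cortex tissue extract, counted by filtration and scintillation 1.5 h post-dosing. Initial single-concentration screen at 25 uM in duplicate, concentration series in follow-up; DMSO as baseline.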

Assay [10] addresses human Serotonin, 5-Hydroxytryptamine Receptor 6 (5HT6), HTR6 (gene 3362) (UniProt P50406). The experiment in a line: NVS_GPCR_h5HT6: NovaScreen (NVS) G Protein-Coupled Receptor Assay for human Serotonin, 5-Hydroxytryptamine Receptor 6 (5HT6) (AID 2283253). Put shortly: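 Filter scintillation counting of radioligand displacement from HEK293-expressed 5HT6, 1 hour post-dose, with loss of signal relative to DMSO. Single 25 uM duplicates first, with concentration series for confirmation.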

For assay [11], the target named is human Adenosine A2a Receptor (AdoRA2a), ADORA2A (gene 135) (UniProt P29274). The experiment in a line: NVS_GPCR_hAdoRA2a: NovaScreen (NVS) G Protein-Coupled Receptor Assay for human Adenosine A2a Receptor (AdoRA2a) (AID 2283256). Put shortly:
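HEK293-derived receptor preparation, radioligand displacement, 1.5 h, filtration + scintillation read. Loss of bound signal scored vs DMSO. Single-point 25 uM in duplicate first, then concentration-response for actives.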

The target in assay [12] is human Adrenergic, Beta 1 Receptor (Adrb1), ADRB1 (gene 153) (UniProt P08588). The experiment in a line: NVS_GPCR_hAdrb1: NovaScreen (NVS) G Protein-Coupled Receptor Assay for human Adrenergic, Beta 1 Receptor (Adrb1) (AID 2283258). Put shortly: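 Membranes/protein extracted from human neuroepithelioma cells, radioligand competition binding read by filtration and scintillation 2 h post-dose. Single 25 uM duplicate screen, then concentration-response follow-up; DMSO as negative control.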
Sequence of human Adrenergic, Beta 1 Receptor (Adrb1), ADRB1 (gene 153) (P08588 whole entry, looked up): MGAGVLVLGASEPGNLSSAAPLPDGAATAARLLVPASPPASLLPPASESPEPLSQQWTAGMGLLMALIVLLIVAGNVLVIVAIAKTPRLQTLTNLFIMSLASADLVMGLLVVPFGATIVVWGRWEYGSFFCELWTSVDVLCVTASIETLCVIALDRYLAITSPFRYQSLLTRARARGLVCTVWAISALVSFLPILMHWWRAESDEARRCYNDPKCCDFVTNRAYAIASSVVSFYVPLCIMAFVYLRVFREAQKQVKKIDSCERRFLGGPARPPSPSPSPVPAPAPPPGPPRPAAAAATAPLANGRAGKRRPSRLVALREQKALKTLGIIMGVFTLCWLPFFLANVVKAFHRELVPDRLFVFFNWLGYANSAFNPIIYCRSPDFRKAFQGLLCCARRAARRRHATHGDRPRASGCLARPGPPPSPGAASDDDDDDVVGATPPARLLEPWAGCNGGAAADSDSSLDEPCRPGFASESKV

In assay [13] the target is human Adrenergic, Alpha 2c Receptor (Adra2C), ADRA2C (gene 152) (UniProt P18825). The experiment in a line: NVS_GPCR_hAdra2C: NovaScreen (NVS) G Protein-Coupled Receptor Assay for human Adrenergic, Alpha 2c Receptor (Adra2C) (AID 2283259). Put shortly: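 Screened first in duplicate at 25 uM, with actives then run as concentration series. Membranes from Sf9 cells were exposed for 1 h, and displacement of radioligand was counted after filtration, using DMSO as baseline.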
Sequence of human Adrenergic, Alpha 2c Receptor (Adra2C), ADRA2C (gene 152) (P18825 whole entry, looked up): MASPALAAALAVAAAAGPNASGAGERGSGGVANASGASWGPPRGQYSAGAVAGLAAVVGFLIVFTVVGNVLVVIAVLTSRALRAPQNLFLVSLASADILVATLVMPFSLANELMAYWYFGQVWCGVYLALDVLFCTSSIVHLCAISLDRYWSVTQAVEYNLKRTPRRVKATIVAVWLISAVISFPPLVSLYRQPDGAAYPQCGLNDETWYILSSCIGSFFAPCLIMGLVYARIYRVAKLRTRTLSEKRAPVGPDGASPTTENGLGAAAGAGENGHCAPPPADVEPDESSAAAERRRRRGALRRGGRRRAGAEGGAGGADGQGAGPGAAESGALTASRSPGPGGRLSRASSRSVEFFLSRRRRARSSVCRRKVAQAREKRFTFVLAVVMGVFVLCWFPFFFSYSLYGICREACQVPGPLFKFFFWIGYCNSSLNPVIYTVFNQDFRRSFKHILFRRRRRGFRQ

The target of assay [14] is Adenosine receptor A1 (Bos taurus) (UniProt P28190). Description: NVS_GPCR_bAdoR_NonSelective: NovaScreen (NVS) G Protein-Coupled Receptor Assay for bovine Adenosine Receptor (AdoR), Non-selective Binding (AID 2283244). Put shortly: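 Cell-free binding with membranes from bovine striatum: radioligand displaced by test chemical, read after 1 h by filtration and scintillation. Single-point 25 uM duplicate primary, 50 uM top concentration in follow-up curves, DMSO baseline.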

The target of assay [15] is guinea pig Leukotriene D4 Receptor (LTD4), CYSLTR1 (gene 100135514) (UniProt Q2NNR5). The experiment in a line: NVS_GPCR_gLTD4: NovaScreen (NVS) G Protein-Coupled Receptor Assay for guinea pig Leukotriene D4 Receptor (LTD4) (AID 2283248). In outline: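 Guinea pig lung membrane preparation; bound radioligand measured by filter scintillation after 1 h, loss of signal versus DMSO marking displacement. Compounds tested at 25 uM in duplicate, hits retested to max 50 uM.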
Sequence of guinea pig Leukotriene D4 Receptor (LTD4), CYSLTR1 (gene 100135514) (Q2NNR5 whole entry, looked up): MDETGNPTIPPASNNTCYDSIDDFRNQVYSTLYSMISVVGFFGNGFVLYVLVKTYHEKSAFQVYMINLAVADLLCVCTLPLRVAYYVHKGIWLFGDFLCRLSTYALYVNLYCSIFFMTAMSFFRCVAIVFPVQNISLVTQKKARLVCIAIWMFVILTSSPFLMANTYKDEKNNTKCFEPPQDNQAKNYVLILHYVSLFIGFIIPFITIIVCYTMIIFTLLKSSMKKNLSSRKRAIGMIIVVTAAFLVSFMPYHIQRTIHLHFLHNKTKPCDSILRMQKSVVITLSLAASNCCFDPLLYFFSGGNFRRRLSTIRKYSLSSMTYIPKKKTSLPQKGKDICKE

Inconclusive results are not listed. Calls of active or inactive are those of the source. Rule for the calls: active = hit-call score of the fitted dose curve at least 0.9, where 1 is the maximum; inconclusive = response in the unintended direction; inactive = score below 0.9.

Sequence of human Adrenergic, Alpha 2A Receptor (Adra2A), ADRA2A (gene 150) (P08913 whole entry, looked up): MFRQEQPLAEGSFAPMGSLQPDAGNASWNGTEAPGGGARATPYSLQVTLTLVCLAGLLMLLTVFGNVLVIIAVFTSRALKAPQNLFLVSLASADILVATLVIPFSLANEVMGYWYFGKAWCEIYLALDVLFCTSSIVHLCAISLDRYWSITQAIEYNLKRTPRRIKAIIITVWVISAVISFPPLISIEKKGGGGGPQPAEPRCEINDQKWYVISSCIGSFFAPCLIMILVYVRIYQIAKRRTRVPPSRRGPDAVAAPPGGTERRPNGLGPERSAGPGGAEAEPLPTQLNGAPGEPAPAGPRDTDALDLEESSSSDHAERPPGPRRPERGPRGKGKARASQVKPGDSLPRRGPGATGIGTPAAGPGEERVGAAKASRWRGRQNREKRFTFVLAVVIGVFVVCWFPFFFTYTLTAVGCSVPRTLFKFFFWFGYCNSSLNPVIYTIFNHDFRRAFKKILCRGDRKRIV
Sequence of human Adenosine A1 Receptor (AdoRA1), ADORA1 (gene 134) (P30542 whole entry, looked up): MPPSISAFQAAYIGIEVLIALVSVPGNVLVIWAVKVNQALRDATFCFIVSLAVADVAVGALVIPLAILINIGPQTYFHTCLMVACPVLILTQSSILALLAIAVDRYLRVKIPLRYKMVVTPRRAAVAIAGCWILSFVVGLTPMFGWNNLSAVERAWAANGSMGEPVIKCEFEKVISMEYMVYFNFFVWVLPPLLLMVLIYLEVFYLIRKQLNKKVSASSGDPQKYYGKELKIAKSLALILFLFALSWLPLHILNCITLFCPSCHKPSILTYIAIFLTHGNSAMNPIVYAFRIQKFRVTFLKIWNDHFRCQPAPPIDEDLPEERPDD
Sequence of human Serotonin, 5-Hydroxytryptamine Receptor 5A (5HT5A), HTR5A (gene 3361) (P47898 whole entry, looked up): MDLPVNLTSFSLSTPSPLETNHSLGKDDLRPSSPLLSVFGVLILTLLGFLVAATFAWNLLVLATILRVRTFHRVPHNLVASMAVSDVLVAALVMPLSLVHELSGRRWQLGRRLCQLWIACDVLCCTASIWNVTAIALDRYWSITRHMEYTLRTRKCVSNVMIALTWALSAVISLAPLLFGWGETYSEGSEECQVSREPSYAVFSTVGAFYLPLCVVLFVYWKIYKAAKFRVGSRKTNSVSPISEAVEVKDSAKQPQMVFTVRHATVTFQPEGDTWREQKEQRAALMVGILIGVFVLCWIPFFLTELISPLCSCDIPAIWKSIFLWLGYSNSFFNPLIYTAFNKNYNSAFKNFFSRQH
Sequence of human Serotonin, 5-Hydroxytryptamine Receptor 2A (5HT2A), HTR2A (gene 3356) (P28223 whole entry, looked up): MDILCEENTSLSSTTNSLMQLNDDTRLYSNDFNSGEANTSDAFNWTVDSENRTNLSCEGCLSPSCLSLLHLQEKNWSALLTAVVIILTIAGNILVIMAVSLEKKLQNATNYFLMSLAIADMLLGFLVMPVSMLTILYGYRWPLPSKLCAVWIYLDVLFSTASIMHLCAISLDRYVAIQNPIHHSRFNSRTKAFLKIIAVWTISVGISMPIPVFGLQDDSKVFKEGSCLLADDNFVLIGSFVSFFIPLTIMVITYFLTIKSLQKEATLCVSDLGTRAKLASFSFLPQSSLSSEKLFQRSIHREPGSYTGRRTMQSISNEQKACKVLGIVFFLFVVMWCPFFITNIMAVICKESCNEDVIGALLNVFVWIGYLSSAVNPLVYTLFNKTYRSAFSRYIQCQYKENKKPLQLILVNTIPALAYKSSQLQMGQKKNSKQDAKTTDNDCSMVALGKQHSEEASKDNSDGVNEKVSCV
Sequence of bovine Dopamine Receptor (DR), Non-selective Binding, DRD1 (gene 281125) (Q95136 whole entry, looked up): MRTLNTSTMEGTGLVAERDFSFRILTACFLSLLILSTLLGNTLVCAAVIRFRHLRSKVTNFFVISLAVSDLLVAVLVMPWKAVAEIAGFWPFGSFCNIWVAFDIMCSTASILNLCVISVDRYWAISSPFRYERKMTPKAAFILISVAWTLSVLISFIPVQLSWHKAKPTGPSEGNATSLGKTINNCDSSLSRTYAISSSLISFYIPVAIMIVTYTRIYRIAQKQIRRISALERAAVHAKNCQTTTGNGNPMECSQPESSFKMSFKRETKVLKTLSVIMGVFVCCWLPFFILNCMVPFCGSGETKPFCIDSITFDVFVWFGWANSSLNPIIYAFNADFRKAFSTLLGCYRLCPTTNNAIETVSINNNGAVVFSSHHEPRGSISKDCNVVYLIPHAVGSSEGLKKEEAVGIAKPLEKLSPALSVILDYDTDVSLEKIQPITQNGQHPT
Sequence of human Serotonin, 5-Hydroxytryptamine Receptor 6 (5HT6), HTR6 (gene 3362) (P50406 whole entry, looked up): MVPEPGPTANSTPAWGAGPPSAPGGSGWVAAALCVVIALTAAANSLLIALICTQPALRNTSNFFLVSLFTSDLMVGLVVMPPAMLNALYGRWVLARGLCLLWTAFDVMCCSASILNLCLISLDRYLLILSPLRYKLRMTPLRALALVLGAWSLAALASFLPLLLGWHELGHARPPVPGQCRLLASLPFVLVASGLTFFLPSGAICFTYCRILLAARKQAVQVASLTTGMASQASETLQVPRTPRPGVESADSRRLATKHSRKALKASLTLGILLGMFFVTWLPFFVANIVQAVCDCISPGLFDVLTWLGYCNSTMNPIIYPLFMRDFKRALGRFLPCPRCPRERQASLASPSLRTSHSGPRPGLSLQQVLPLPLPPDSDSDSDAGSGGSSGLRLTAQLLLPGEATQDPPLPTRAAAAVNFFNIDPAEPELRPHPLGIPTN

Consider `COc1ccc2sc(C(=O)Nc3nnn[nH]3)c(OC(C)C)c2c1`, for which the compound was classed as inactive in [1].
As for `CCn1nc(Cc2ccccc2)cc1C1CCN(C[C@H]2C[C@H](N(C)[C@@H](C(=O)O)C(C)C)C[C@@H]2c2cccc(F)c2)CC1`, the AC50 is 18.6 µM (active) in assay [2], 13.8 µM (active) in assay [3] and 8.5 µM (active) in assay [4].
On to `Nc1ccc(Nc2ccccc2)cc1`, for which the compound was called inactive in assay [5] and in assay [6]. In addition, the half-maximal activity concentration (AC50) is 11.3 µM (active) in assay [3], 20.6 µM (active) in assay [4], 7.22 µM (active) in assay [7] and 9.06 µM (active) in assay [8].
`O=C(O)CC(O)C(=O)O` (stereo unspecified): the result in [4] and in assay [8] was inactive.
As for `CCN(C(=O)c1cc(C)cc(OC[C@H](C)Nc2ccncc2)c1)C(C)C`, the call in [9] was inactive. In assay [8], the AC50 was 7.91 µM (active).
`Cc1[nH]cnc1C[C@H]1CCc2c(C)c3ccccc3n2C1=O`: the AC50 in assay [2] is 8.58 µM (active); in [9] it was 1.45 µM (active); in assay [5] it was 10.5 µM (active); in assay [3] it was 2.93 µM (active); in assay [10] it was 0.399 µM (active); in [7], 3.82 µM (active). For the same compound, the half-maximal activity concentration (AC50) in assay [11] was 22.2 µM (active); in assay [8], 0.56 µM (active); in assay [12], 1.04 µM (active); in assay [13], 5.39 µM (active). For the same compound, the result in assay [4] was inactive.
`CCOc1cccc(-n2cc(C(=O)N3CCN(c4cc(C(=O)O)c5ccccc5c4)CC3)nc2-c2ccc(C)cc2)c1`: the outcome in assay [14] was inactive. Further, the AC50 in assay [15] was 19.8 µM (active); in [3], 34 µM (active); in [6], 14.3 µM (active); in assay [7], 23.8 µM (active); in assay [13] it was 12.3 µM (active).
As to `O=C(CCCCCCCCc1cccnc1)N1CCC(C=C(c2ccccc2)c2ccccc2)CC1`, the call in [1], in assay [9] and in assay [3] was inactive.
Regarding `O=P(OC(CCl)CCl)(OC(CCl)CCl)OC(CCl)CCl`, the outcome in assay [10] was inactive.
For the compound `Cn1c(=O)cc(Oc2ccc(F)cc2F)c2cnc(NCC(C)(C)O)nc21`, the compound was classed as inactive in assay [4].
For the compound `COCCOc1cc2cc(C(=O)NC3CCN(C(C)C)CC3)n(CC(=O)Nc3ccc(Cl)cn3)c2cn1`, the outcome in [5], in assay [4] and in [6] was inactive. In addition, the AC50 in assay [8] was 9.81 µM (active); in assay [13] it was 6.54 µM (active).

The values are drawn from PubChem BioAssay (EPA / NIEHS).
